For experiment [1], the target named is RUNX1 (UniProt Q01196). Description: RUNX1 binding intensity (PBM fluorescence), RUNX1 alone (arbitrary fluorescence units); higher = stronger binding. The conditions noted are these: RUNX1 concentration 2 nM; ETS1 concentration 0 nM. How it is done:
(§1)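 Cooperative gcPBM on 36-bp genomic probes with neighbouring ETS1 and RUNX1 sites. Recombinant human RUNX1 (2 nM) was incubated alone or with ETS1 (25 nM) and detected with anti-RUNX1 antibody plus Alexa488 secondary. Values are medians over 4 replicate spots; the RUNX1+ETS1 data were normalised to the RUNX1-only data. The probes sit in constant array flanks that are not printed.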

Experiment [2] concerns the target T1, ETS1 (UniProt P14921).
T1 sequence: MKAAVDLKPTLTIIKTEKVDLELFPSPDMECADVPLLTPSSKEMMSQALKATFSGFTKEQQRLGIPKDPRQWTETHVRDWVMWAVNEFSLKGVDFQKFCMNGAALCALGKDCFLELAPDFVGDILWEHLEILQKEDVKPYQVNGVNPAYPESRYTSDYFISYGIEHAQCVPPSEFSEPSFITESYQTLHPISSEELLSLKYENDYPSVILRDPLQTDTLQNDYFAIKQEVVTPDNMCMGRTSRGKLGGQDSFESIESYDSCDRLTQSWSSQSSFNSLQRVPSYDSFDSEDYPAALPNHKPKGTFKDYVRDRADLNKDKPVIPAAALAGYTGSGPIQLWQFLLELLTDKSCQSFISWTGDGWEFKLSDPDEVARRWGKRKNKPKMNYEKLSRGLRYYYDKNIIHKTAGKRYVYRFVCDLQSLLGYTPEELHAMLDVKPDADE
Kind of experiment: ETS1 binding intensity (PBM fluorescence) in presence of RUNX1, normalised to ETS1-only experiment (arbitrary fluorescence units); higher = stronger binding. The conditions noted are these: ETS1 concentration 1 nM; RUNX1 concentration 25 nM.

The target in experiment [3] is RUNX1 (UniProt Q01196). Kind of experiment: RUNX1 binding intensity (PBM fluorescence) in presence of ETS1, normalised to RUNX1-only experiment (arbitrary fluorescence units); higher = stronger binding. The conditions noted are these: RUNX1 concentration 2 nM; ETS1 concentration 25 nM. Here is the method: as §1
Experiment [4] addresses T1, ETS1. Description: ETS1 binding intensity (PBM fluorescence), ETS1 alone (arbitrary fluorescence units); higher = stronger binding. To be noted: ETS1 concentration 1 nM; RUNX1 concentration 0 nM.
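For RUNX1 binding intensity (PBM fluorescence) in presence of ETS1, normalised to RUNX1-only experiment in this document: Full-length recombinant human ETS1 or RUNX1 bound to double-stranded 36-bp genomic probes on microarrays, detected by protein-specific primary antibody and Alexa488 secondary, spot fluorescence as median of four replicate spots.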
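For RUNX1 binding intensity (PBM fluorescence), RUNX1 alone in this document: Full-length recombinant human RUNX1 bound to double-stranded 36-bp genomic probes on a high-density microarray, scored as Alexa488 fluorescence per spot via anti-RUNX1 antibody, median of four replicate spots.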

Chain of RUNX1 (Q01196 whole entry): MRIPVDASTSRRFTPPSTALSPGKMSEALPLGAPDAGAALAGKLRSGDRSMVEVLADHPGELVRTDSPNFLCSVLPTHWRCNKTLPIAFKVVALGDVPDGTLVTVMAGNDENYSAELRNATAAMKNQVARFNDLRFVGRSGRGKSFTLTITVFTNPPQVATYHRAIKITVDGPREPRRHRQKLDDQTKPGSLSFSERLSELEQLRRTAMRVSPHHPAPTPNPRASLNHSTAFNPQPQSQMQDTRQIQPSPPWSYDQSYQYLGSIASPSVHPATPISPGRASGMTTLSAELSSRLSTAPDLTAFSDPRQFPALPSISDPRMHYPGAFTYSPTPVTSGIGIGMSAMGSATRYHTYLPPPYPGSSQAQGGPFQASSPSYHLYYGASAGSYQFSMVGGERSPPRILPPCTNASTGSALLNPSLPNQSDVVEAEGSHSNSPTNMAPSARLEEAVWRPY

As to CTACCCTCCCTCTTCCTGTGGTTTCTCAAACATGTC, the RUNX1 binding intensity with RUNX1 [1] is 2470; with RUNX1 [3] it was 5090. The ETS1 binding intensity with ETS1 [2] was 937.

As for TGGGGAGCAGGAAGCTGGGGGCGGTTGTGGAGGGAC, the values for the RUNX1 binding intensity in the experiment with RUNX1 [1] and with RUNX1 [3] were 723 and 867, respectively. Besides, the ETS1 binding intensity with ETS1 [2] came out at 1600.

In the case of TATTCTTCCTGTACTTAAGCTTGCTGGTGTGGTTTC, the RUNX1 binding intensity was 868 with RUNX1 [1] and 1560 with RUNX1 [3]. In the experiment with ETS1 [2], the ETS1 binding intensity stood at 492.

As to AACTAGAGCGTCATTTCCTGTGGGTACAAGTCCAGT, the RUNX1 binding intensity came to 842 with RUNX1 [1] and 1370 with RUNX1 [3]. Further, in the experiment with ETS1 [2], the ETS1 binding intensity was determined as 2400.

With TGTCGTACATTTCCGCCTTGTGGGCACAATCTGATT, the RUNX1 binding intensity came to 971 with RUNX1 [1] and 1950 with RUNX1 [3]. For the same sequence, in the experiment with ETS1 [2], the ETS1 binding intensity is 1280.

In the case of GGACTGCGTTTCCGGACACTGCGGGTGCCGGTAGCC, the RUNX1 binding intensity is 671 in the experiment with RUNX1 [1] and 1450 with RUNX1 [3]. For the same sequence, the ETS1 binding intensity with ETS1 [2] stood at 1680.

As to GTAAACTAGCTCTTCCGGTCTGTGGCCCTCACAGGA, the RUNX1 binding intensity in the experiment with RUNX1 [1] turned out to be 824; with RUNX1 [3], 1500. The ETS1 binding intensity with ETS1 [2] is 3250.

Take CCTCAAAACCCGGAAACGCCTTGCGGGGCAGTGTGG: the RUNX1 binding intensity in the experiment with RUNX1 [1] stood at 789; with RUNX1 [3], 1400. Besides, the ETS1 binding intensity with ETS1 [2] worked out at 4480.

As to AGCCACGGACTTCCGCCTACAGGTCGCCGCAGGTCC, the RUNX1 binding intensity stood at 756 with RUNX1 [1] and 1700 in the experiment with RUNX1 [3]. Further, in the experiment with ETS1 [2], the ETS1 binding intensity was 882.

Consider CCAGCCGGAAGCCCCGCCCCCTAGAGGCACCGCGGA, for which the RUNX1 binding intensity came to 1000 in the experiment with RUNX1 [1] and 1270 with RUNX1 [3]. Further, the ETS1 binding intensity with ETS1 [2] was found to be 962.

Turning to TATCACATCCTGCCGGACAAAAAGGCCAAACCACCT, the RUNX1 binding intensity with RUNX1 [1] turned out to be 919; with RUNX1 [3] it was 1850. For the same sequence, the ETS1 binding intensity with ETS1 [2] came out at 473.

For the sequence AACTTCCTCCGCGCGGGGCCACTGCTACCACAAAGG, the values for the RUNX1 binding intensity with RUNX1 [1] and in the experiment with RUNX1 [3] were 1070 and 2540, respectively. Moreover, the ETS1 binding intensity with ETS1 [2] came to 588.

Regarding TAAGAAAAACAGTCATCCTGCGGTTTCCATTTGTGA, the ETS1 binding intensity in the experiment with ETS1 [2] turned out to be 1080. The RUNX1 binding intensity with RUNX1 [3] amounted to 5090.

On to GGAGCGACGGAAGCACCTGAAGCGGTCTTTCCCCGA, for which the ETS1 binding intensity in the experiment with ETS1 [4] turned out to be 514.

For the sequence GCTGTTTCCTGCTGATAAAAACACCCCACAACTTCA, the ETS1 binding intensity in the experiment with ETS1 [4] was 449.

For TCTTTTTATTTCCTGTGCAGTCTCGCCCACAGCACT, the ETS1 binding intensity in the experiment with ETS1 [4] was determined as 1070.

In the case of TGTCCGGGCAGGAAGGGGTGCTCTGTGGGCTTGGAG, in the experiment with ETS1 [4], the ETS1 binding intensity is 948.

With CCGCTTCCGGCCTTCGCCCGGCTTACCCGCGTCGCA, the values for the RUNX1 binding intensity with RUNX1 [1] and in the experiment with RUNX1 [3] were 1070 and 2920, respectively. Besides, the ETS1 binding intensity with ETS1 [2] is 1740.

Source of the values: the supplement of paper PMC10681739.
